Test results from the supplement of paper PMC12632987.
Positions count from the first letter of the chain named.

B1: GBRAPL2_0_7194 (protein)
chain: IEERIEELKKLSIEEAVKEGIRLVKEVKEDESFSKEEIVEIAERVAKIVAEKAKEEKTEEALDLAWKFADEVREILKEIDPNDAAYVESEIGSELMEIES
B2: GBRAPL2_0_7196 (protein)
chain: YLERIEKMKKLSPEEAYKEAKKLVEELAKDESISPEELEKILEAILEMMAEFVKKTKKEEMEKKFDEIADLAVEAAAKKDPNLAAYIASYAGSLRVEVES
B3: GBRAPL2_0_7204 (protein)
chain: YLEKIEKAKSLSPKELFEALKKLVKELAKDKSVSPEEKEEILEAIIKLAAERVKETKTEEDEKAFEEIVKEAVKVAEKIDPNLAAYVRTYAGSLLYEIES
B4: GBRAPL2_0_7192 (protein)
chain: YEERLEEISKLPIEEFAKEAVRIVEEAAKDPSLSLEELEEIALRAIRLLYEKVKEEKTEEAEDIYVEAADRIREILKKIDPNLAAYVATEAGALLYEWES
B5: GBRAPL2_0_7193 (protein)
chain: IEERIEKMKELSIEEAVKEGIEIVEEVMKDPSFTDEEKVEIAERVVDIVAEKAKEEKTEEALDLAVEFARKVREILEKISPEDAAYVETRMGAELMEIES
B6: GBRAPL2_0_7199 (protein)
chain: YLEEIEKAKELSPEEAFEKLEKLVKELAEDDSISLEELEEILEAIIELAAEKVKETKREEDLEKFDRIVDLAAEAAAKRDPNLAAYIRTYGGSLLIEVEE
B7: GBRAPL2_0_7202 (protein)
chain: YLEEIEKAKELSPEELFKKLKELVEKLAEDDSISPEEKEEILLKIVELAAEKVKETKTEEDEKKFEEIVELAVKVAEKIDPNLAAYIRTHAGSLLYENES
B8: GBRAPL2_0_7203 (protein)
chain: YLEEIEKAKSLSPEELFKKLKELVKKLAEDKSISPEEKEEILEAIIKLAGEKVKETKTEETEKQFDEIVELAVEVAEKIDPNLAAYIRTLAGSLLYENES
B9: GBRAPL2_0_7198 (protein)
chain: YLERIEKAKELSPEETFKALKEIVKELAEDDSISLEELEEILEKIVELAAEKVKETKKEEDLEKFDEIVDLATEAAAKRDPNLAAYIDTYGGSLLIEVEE
B10: GBRAPL2_0_7200 (protein)
chain: B9 chain with R4E, T16A, A19K, I23L, V46I, K58S, E63K, N82L
B11: GBRAPL2_0_7205 (protein)
chain: YEEEIEKAKELSPEELFKALKELVKKLKEDDSISLEELEEILLRILELAAEKVKEVKTEEAEEAFDELVELAVEAMKKRDPNMANYIETYGGSLLYEIES
B12: GBRAPL2_0_7201 (protein)
chain: YLEEIEKAKKLSPEEAFKKLKELVKKLAEDDSISLEELEEILEKILKLAAEKVKKTKKEEDLEKFEEIVDLATEAAAKRDPLLAAYIDTYGGSLLIEVEE
B13: GBRAPL2_0_7197 (protein)
chain: YLKEIEEMKKLSPEEAFEKAKELVKKLAEDKTISPEELEKILEAILELAAEIVKKTKEEKMEEKFDELADLAVKAAAKKDPNLAAYIASYAGSLRYEVES
B14: GBRAPL2_0_7195 (protein)
chain: VEEEIERISELPIEEAAEEGVRLVERVVADPSFTDEEKVEVALRVVDILAKKVKEEKTEEAEDIYVEALDEIRKLLLSVGPELANYVYAEGGSELMEIES
B15: GBRAPL2_0_7191 (protein)
chain: YEEELKKISELPIEEFAKRGVELVERAAKDPSLTLEELEELAERVIELLIEKVKEEKTEEAEEIYVEAADRIREILLKIDPNLAADVATEAGAGLYEIES
B16: GBRAPL2_0_7206 (protein)
chain: YEAEIEAAKKLTPEEAFKKLKELVKKLAKDTSLSKEELEKILEAIIDLAYEIYKKEKTEEAEEAFDEIVDLAVEAAAKRDPNLAAYIATYGGSKIMEAES

Each binder was assayed against GABARAPL2, P60520 (assay: median log2 fold change of GCK-ALFA target abundance (FLAG IP / Myc IP barcode read proportion) (log2 ratio); each designed protein is fused to an ALFA-tag nanobody in HEK293 cells to bring the named protein to FLAG-tagged glucokinase (GCK); Myc marks an untargeted standard; higher = target protein stabilised (more abundant)). Details: target protein: 3xFLAG-MCP-GCK-ALFA reporter; HEK293 landing pad (RPLP).
Sequence of GABARAPL2, P60520 (P60520 whole entry, the tested form may be a part): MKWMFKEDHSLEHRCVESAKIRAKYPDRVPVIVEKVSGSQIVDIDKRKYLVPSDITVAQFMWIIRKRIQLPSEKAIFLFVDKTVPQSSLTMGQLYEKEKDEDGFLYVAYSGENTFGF
Procedure, shortened: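 The readout is target abundance, the per-binder median log2 ratio of FLAG to Myc barcode read proportions. It came from HEK293 landing-pad cells carrying a recombined ALFA-nanobody-fused binder library, induced with 2 μg mL^−1 doxycycline and transfected with a plasmid for a FLAG-tagged target and a Myc-tagged standard. After 48 h, lysates were immunoprecipitated with anti-FLAG and anti-Myc, and circular RNA barcodes were reverse transcribed, amplified and sequenced. Each barcode needed a proportion of at least 10^−7 in both replicates and each binder at least 3 barcodes per replicate, a pseudocount of 10^−6 was added, and the replicates were pooled.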

**Q.** How did the “median log2 fold change” value turn out when B1 was run?
**A.** 0.238

**Q.** For B2, which “median log2 fold change” value is on record?
**A.** 0.192

**Q.** How did the “median log2 fold change” value turn out when B3 was run?
**A.** 0.0789

**Q.** For B4, which “median log2 fold change” value is on record?
**A.** -0.305

**Q.** With B5 as the binder, how does the “median log2 fold change” value read?
**A.** 0.33

**Q.** With B6 as the binder, how does the “median log2 fold change” value read?
**A.** 0.196

**Q.** For B7, which “median log2 fold change” value is on record?
**A.** 0.0999

**Q.** With B8 as the binder, how does the “median log2 fold change” value read?
**A.** 0.0798

**Q.** How did the “median log2 fold change” value turn out when B9 was run?
**A.** 0.104

**Q.** Which “median log2 fold change” value does the source give for B10 here?
**A.** 0.104

**Q.** With B11 as the binder, how does the “median log2 fold change” value read?
**A.** 0.126

**Q.** How did the “median log2 fold change” value turn out when B12 was run?
**A.** 0.0418

**Q.** How did the “median log2 fold change” value turn out when B13 was run?
**A.** 0.245

**Q.** B14 was tested. Which “median log2 fold change” value did it give?
**A.** 0.163

**Q.** B15 was tested. Which “median log2 fold change” value did it give?
**A.** 0.23

**Q.** Which “median log2 fold change” value does the source give for B16 here?
**A.** 0.12
